# Screening results as filed in PubChem BioAssay.
# Compounds with a hit are over-represented: about 5.2% of the library has one in this group of screens.
# Tau fluor counter: Counterscreen qHTS for Inhibitors of Tau Fibril Formation, Fluorescence Polarization. 280,000 compounds, 0.93% hits. tau K18 P301L Alexa594 fluorescence, heparin fibrillization. Potency, µM (top dose mostly 57.7 µM), for the others: at the top dose activity change, negative = decrease; also: potency is read from the fitted curve at half-maximal effect; nearly all actives have a fitted effect of over 55% in size
#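 Human K18 P301L tau (15 uM unlabeled plus 0.24 uM Alexa 594-labeled, final) in 100 mM sodium acetate pH 7 was mixed with compound and 20 uM heparin and incubated 6 hr at 37 C.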
# FBPA coupling cs: qHTS Assay for Inhibitors of Fructose-1,6-bisphosphate Aldolase from Giardia Lamblia: Coupling assay counterscreen; coupling enzyme system counterscreen, AmpLite Red fluorescence; activity change, negative = inhibition, % at 58.2 µM, hits read low; 290,000 compounds, 0.67% hits; in the data active = activity change below about -30%
#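 Counterscreen lacking aldolase: glyceraldehyde-3-phosphate coupling-enzyme reagent preincubated 10 min at RT with compound (at 57.5 uM final), then substrate/coupling system with AmpLite Red added; fluorescence read at 525/598 nm after 20 min RT.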
# Tau ThT inhib: qHTS for Inhibitors of Tau Fibril Formation, Thioflavin T Binding. Potency, µM (doses to about 57.4 µM), without a hit: at the top dose activity, negative = inhibition, hits mostly inhibitors. AID 1460, 2008. recombinant tau K18 P301L (four-repeat tau fragment), heparin-induced fibrillization, ThT fluorescence. 270,000 compounds, 2.1% hits. Microtubule-associated protein tau (Homo sapiens), P10636; also: potency is read from the fitted curve at half-maximal effect; nearly all actives have a fitted effect of over 55% in size
# Target sequence (P10636 561-689 P618L limits assumed): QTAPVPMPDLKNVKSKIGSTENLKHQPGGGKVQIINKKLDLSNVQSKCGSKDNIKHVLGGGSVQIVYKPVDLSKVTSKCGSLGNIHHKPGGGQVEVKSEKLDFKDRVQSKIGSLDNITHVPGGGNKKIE
#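 Aggregation was driven by heparin (20 uM final) acting on recombinant tau […] bearing P301L in 100 mM sodium acetate pH 7; fibrils were detected with Thioflavin T.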
# Sfp PPTase inh: qHTS Assay for Inhibitors of Bacillus subtilis Sfp phosphopantetheinyl transferase (PPTase); 4'-phosphopantetheinyl transferase ffp (Bacillus subtilis), Q9F4F7; Biochemical Sfp PPTase activity, qHTS; Potency, µM, without a hit: largest response in the series, negative = inhibition, usual class: inhibitors; 310,000 compounds, 3.5% hits; AID 1490, 2009;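 also: the enzyme is Sfp with the accession as filed and its product quenches rhodamine fluorescence; potency is read from the fitted curve at half-maximal effect; 0% = enzyme reaction without inhibitor and -100% = no enzyme wells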
#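 Fluorescence-quenching assay with 15 nM Sfp, 5 uM rhodamine-CoA and 12.5 uM BHQ-2-labelled ybbR peptide in pH 7.6 Hepes/MgCl2 buffer. Enzyme was pre-incubated with compound for 15 min at room temperature. Rate was taken from the 30-min fluorescence change (525/598 nm).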
# Tau fibril FP: qHTS for Inhibitors of Tau Fibril Formation, Fluorescence Polarization | Microtubule-associated protein tau (Homo sapiens), P10636 | K18 P301L tau heparin fibrillization, Alexa594 FP, 6 h | Potency, µM (top dose mostly 57.7 µM), for the others: at the highest dose activity, negative = inhibition, actives largely listed as inhibitors | 280,000 compounds, 0.39% hits; also: potency is read from the fitted curve at half-maximal effect; nearly all actives have a fitted effect of over 55% in size
#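 Human tau K18 […] P301L fragment, 15 uM unlabeled plus 0.24 uM Alexa 594-labeled tau (final), with compound and 20 uM heparin in 100 mM sodium acetate pH 7; 6 hr at 37 C, then Alexa 594 FP read.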
# Starred values were filed as active, the others as inactive; ? = inconclusive; . = no result shown; [ ] = remark or other dose. Unless noted, calls follow the shape of the dose curve; as a rule, active = well fitted curve in the direction sought with a large enough effect; inconclusive = small, poorly fitted or top-dose-only effect, or another doubt; inactive = no such curve, though single readings can be large; an effect the other way counts as inactive or inconclusive. Unless noted, % is scaled to controls: 0 for no effect and ±100 for the full control effect.
SMILES,Tau fluor counter,FBPA coupling cs,Tau ThT inhib,Sfp PPTase inh,Tau fibril FP
Cc1ccc2[nH]c(C)c(/C=N/Nc3nc4ccccc4s3)c2c1,10µM*[quencher],-2,14µM*,13%,?
CN1CCN(S(=O)(=O)c2ccc(NC(=O)c3ccccc3Cl)cc2)CC1,.,2,.,12%,.
Oc1c(Cl)cc(Cl)c2c1NCCC2,?,-48*,14µM*,16µM*,?
CCCCCn1c(CCCNC(=O)c2cccc(C)c2)nc2ccccc21,-15%,.,?,.,-1%
C=CCNc1sc(C(=O)c2ccccc2)c(N)c1-c1nc2ccccc2s1,-4%,-2,-7%,20µM*,-7%
O=[N+]([O-])c1cc2c(cc1/C=N/n1c(-c3ccccc3)n[nH]c1=S)OCO2,-19%,1,?,40µM*,7%
CC(=O)Oc1ccc(C(=O)[C@H]2[C@H]3C(=O)N(c4ccc(C)cc4)C(=O)[C@H]3[C@@H]3C=CC=NN32)cc1,-23%,-8,?,-22%,-9%
COc1ccc(NC(=O)/C(Cl)=C(/Cl)S(=O)Cc2ccccc2Cl)cn1 (stereo not drawn),-11%,0,8.9µM*,22µM*,?
CCOC(=O)c1c(C)[nH]c(N=Nc2ccccc2C)c1C,?,-4,5µM*,4%,5%
COc1ccc(CN2CCN(C(=O)c3cccc4ccccc34)CC2)cc1Br,.,1,.,56µM*,.
O=C1N=C(N2CCN(Cc3ccccc3)CC2)S/C1=C/c1cccs1,-7%,1,?,8%,2%
COC(=O)c1c(NC(=O)C2SC(=NC3CCCCC3)C(C(N)=O)=C2N)sc2c1CCCC2 (stereo not drawn),16µM*[quencher],-1,?,10%,?
CC(C)NC(=S)N/N=C/c1sc(N2CCCCC2)nc1-c1cccs1,?,-3,-13%,-9%,?
COc1ccc(CCNC(=O)C2CC(c3cccc([N+](=O)[O-])c3)=NO2)cc1 (stereo not drawn),-14%,0,-12%,8%,-6%
COC(=O)C(N)Cc1ccc(OC)c([N+](=O)[O-])c1 (stereo not drawn),8%,1,3%,-2%,-2%
CCc1nn2c(=O)cc(COC(=O)c3ccc(NC(=O)COc4ccccc4C)cc3)nc2s1,10%,.,1%,.,-5%
COc1cc(-c2nc3ccc(C)cn3c2Nc2ccc3c(c2)OCCO3)ccc1O,16µM*[quencher],2,?,-17%,10%
CCOC(=O)N1CCc2c(sc3c2C(=O)NC(c2ccccc2)N3)C1 (stereo not drawn),-28%,-30,28µM*,56µM*,?
CN(C)c1ncc2nc(-c3cccs3)c(=O)n(C)c2n1,.,3,.,4%,.
CC(=C/c1ccco1)/C=N/N1CCN(c2ccccc2)CC1,-29%,.,14µM*,17%,1%
COc1ccc(-c2noc(CSc3nnc(-c4ccncc4)n3-c3ccccc3)n2)cc1,-7%,.,-5%,.,5%
CCc1cccc(NC(=O)C2CCN(C(=O)c3cnn(-c4ccccc4)c3-n3cccc3)CC2)c1,-22%,.,-18%,.,-1%
COc1ccccc1Nc1nc(-c2sc(NC(=O)CC(C)C)nc2C)cs1,?,-21,?,?,5%
O=C(Nc1cccc(Cl)c1)Nc1cc(S(=O)(=O)N2CCCCC2)ccc1Cl,?,1,15%,27%,11µM*
O=C(O)CCC(=O)c1ccc2c(c1)OCCO2,-4%,5,-6%,12%,-3%
SMILES,Tau fluor counter,FBPA coupling cs,Tau ThT inhib,Sfp PPTase inh,Tau fibril FP
Cc1cc(C)cc(N2C(=O)CSC23C(=O)N(CC(=O)NC2CCCCC2)c2ccccc23)c1 (stereo not drawn),-18%,.,-11%,.,-2%
Cc1ccccc1CSc1ccc(-c2cccs2)nn1,-27%,.,-7%,.,-12%
Cc1cc(=O)c(C(=O)O)nn1-c1cccc(C(F)(F)F)c1,.,1,.,11%,.
Cc1cccc(/C=N/NC(=O)Cn2nccc2C)n1,-8%,0,-14%,50µM*,-6%
COc1ccc2nc(SCC(C)=O)c(C#N)cc2c1,-28%,-1,4.5µM*,18%,10%
CCOC(=O)c1c(C)[nH]c(N=Nc2cc(C(=O)O)cc(C(=O)O)c2)c1C,-5%,17,?,-2%,-1%
Cc1ccccc1-n1nc(CO)c(C(=O)NCc2cccnc2)n1,-2%,.,0%,.,1%
CN1CCC(N(C)CC(=O)Nc2ccc3c(c2)OC(F)(F)O3)CC1,-7%,6,-12%,50µM*,-4%
COc1ccc(OC)c(CCNC(=O)Cn2sc3nc(C)cc(C)c3c2=O)c1,-29%,3,11µM*,1.4µM*,?
Cc1cccc(NC(=O)c2oc3ccc(S(=O)(=O)N4CCC5(CC4)OCCO5)cc3c2C)c1C,-15%,.,-10%,.,3%
COc1cnc(-c2ccccn2)nc1Sc1ccccc1Cl,-20%,-2,?,-25%,-9%
CC(/C=C/c1ccco1)=N/NC(=O)c1ccc(C)nc1,-20%,2,.,-7%,13%
O=C(Nc1cc(Cl)cc(Cl)c1)C(NCCO)c1ccccc1 (stereo not drawn),2%,-2,-4%,35µM*,4%
O=S1(=O)C[C@@H](N2CCOCC2)[C@H](N2CCOCC2)C1,-8%,-9,-13%,71µM*,9%
Cc1ccccc1NC(=O)CN1C(=O)S/C(=C\c2ccc(-c3cc(C(=O)O)ccc3C)o2)C1=O,-4%,2,?,35µM*,-5%
CCC(C)N=C1SCC(C)(/C=N/O)S1 (stereo not drawn),-11%,-2,?,11%,-10%
Cc1ccc(C)c(N2CCN(C(=O)c3ccc(NC(=O)c4nsc5ccccc45)cc3)CC2)c1,-4%,.,-4%,.,2%
Cc1nc2sc(C(c3ccco3)N3CC(C)OC(C)C3)c(O)n2n1 (stereo not drawn),-3%,-7,-2%,25µM*,-4%
N#CC1=C(N)Oc2n[nH]c(-c3cccnc3)c2C1c1ccc([N+](=O)[O-])o1 (stereo not drawn),?,1,13µM*,5%,?
COCCn1nnnc1C(c1ccccc1OC)N1CCN(c2ccccc2F)CC1 (stereo not drawn),-5%,0,-9%,15%,0%
CC(=O)c1cccc(NC(=O)C2C3C=CC(C3)C2C(=O)O)c1 (stereo not drawn),-4%,0,-5%,-26%,6%
